Screening data deposited in PubChem by several laboratories.
Only some compounds are listed: those with a hit (about 4.1% of all), similar ones and a draw of the others.
Shn3 3UTR inh: reduction of Shn3 3'UTR firefly luciferase signal, primary screen, Schnurri-3 inhibitor project, cell-based, Clone20 osteoblasts, set 2. Clone20 osteoblast Shn3 3'UTR firefly luciferase, 24 h. inhibition, % at 12.5 µM. 360,000 tested, 0.52% active;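 active = mean inhibition of at least 75% with every replicate also reaching 75%; inconclusive = mean inhibition at least 75% but some replicate below; inactive = mean inhibition below 75%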
MITF TRPM1 inh: inhibitors of MITF-dependent TRPM1 promoter reporter, primary screen, cell-based, SK-MEL-5, single point, luciferase. SK-MEL-5 TRPM1 promoter luciferase, 24 h. inhibition, % at 12.5 µM. 330,000 tested, 0.83% active;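 active = mean inhibition across replicates of 60% or more, whatever share of single replicates reaches that level; inconclusive = some that reach 60%, reason not given; inactive = mean inhibition across replicates below 60%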
Peg3 prom inh: Peg3 promoter-driven luciferase inhibitors, primary screen, cell-based, HeLa, luciferase luminescence; HeLa PEG-Prom luciferase reporter, overnight; 360,000 tested, 1.7% active; inhibition, % at 20 µM; AID 588405, 2011;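 active = inhibition of at least 50% at 20 µM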
TROY signal inh: inhibitors of TROY-driven NF-kB signaling, primary screen, Q293 LMP1-TROYcd cells, NF-kB luciferase, uHTS. inhibition, % at 10 µM. 360,000 tested, 0.98% active. AID 1347056, 2019. Q293 LMP1-TROYcd NF-kB luciferase reporter, 4 h;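 active = compounds whose plate-normalised and pattern-corrected inhibition of the luciferase reporter signal at the single screening dose is 50% or more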
TWEAK-Fn14 inh: inhibitors of TWEAK-Fn14 signaling, primary screen, luciferase reporter cells, uHTS; 360,000 tested, 2% active; TWEAK-stimulated Fn14 reporter cells, luciferase luminescence, 8 h; inhibition, % at 10 µM; in the data active = inhibition above about 50%
LMP1 NFkB inh: EBV LMP1-driven NF-kappaB luciferase reporter inhibitors, primary screen, cell-based, luminescence, single point; inhibition, % at 12.5 µM; 350,000 tested, 0.69% active; AID 504558, 2011; LMP1-induced NF-kappaB luciferase reporter cells; in the data active = inhibition above about 41%; inconclusive = no clear call, values can overlap the other calls
Large screens that a line does not name were inactive.

COCCNc1nc(NCc2ccccc2F)c2sccc2n1	none (no result: MITF TRPM1 inh, LMP1 NFkB inh)
N#CCC(=O)Nc1ccc(C(=O)OCC(=O)N=c2sccn2Cc2ccccc2Cl)cc1	none
O=C(Nc1ccc(Br)cc1)c1ccc(F)c(S(=O)(=O)N2CCN(c3ccccn3)CC2)c1	TWEAK-Fn14 inh 53
Cc1ccccc1NC(=O)Nc1nc(C2CCC(=O)N2)cs1 (stereo not drawn)	none (no result: MITF TRPM1 inh, LMP1 NFkB inh)
CCSc1nc(N2CCCCC2)c2c(c1C#N)CCCC2	TWEAK-Fn14 inh 94 (no result: TROY signal inh)
O=C(c1cc2nc(-c3ccc(F)cc3)cc(C(F)(F)F)n2n1)N1CCCCC1c1cccnc1 (stereo not drawn)	Shn3 3UTR inh 89.7, TWEAK-Fn14 inh 61.4
CCOc1cccc(CNc2nnnn2C)c1	LMP1 NFkB inh 79
O=C(CCl)Nc1cc(-c2ccccc2)nn1-c1ccccc1	MITF TRPM1 inh 67.0
CC(=O)N1/C(=C/c2ccc(N(C)C)cc2)C(=O)c2ccccc21	TROY signal inh 66.5, TWEAK-Fn14 inh 86.1
CCOc1ccc(S(=O)(=O)N2CCC(C(=O)NCCc3ccc(S(N)(=O)=O)cc3)CC2)cc1	LMP1 NFkB inh 48.9
CC1=C(C)CC(C(=O)N2CCN(Cc3ccccc3)CC2)C(C(=O)O)C1 (stereo not drawn)	LMP1 NFkB inh 65
CCc1nc(N)nc(N)c1-c1ccc(Cl)c([N+](=O)[O-])c1	none
COc1cc(-c2nc(-c3ccccn3)no2)cc(OC)c1OC	none
COc1ccc(/C=N/NS(=O)(=O)c2ccc(C)cc2)cc1OC(=O)c1ccccc1	none
N#Cc1c(NC(=O)CSc2ncn[nH]2)sc2c1CCCC2	MITF TRPM1 inh 73, TWEAK-Fn14 inh 81
C=C(C(=O)c1ccccc1)C(C(=C)C(=O)c1ccccc1)c1ccc(OC)cc1	Shn3 3UTR inh 97, MITF TRPM1 inh 82, Peg3 prom inh 105, TWEAK-Fn14 inh 93
COc1ccc(-n2c(=S)[nH]c3cc(C(=O)Nc4ccc(C)c(F)c4)ccc3c2=O)c(OC)c1	TWEAK-Fn14 inh 54
Cn1c(CC(=O)Nc2ccc(Cl)c(Cl)c2)nnc1SCC(=O)N1CCN(c2ccccc2)CC1	TWEAK-Fn14 inh 51
COc1cc(NC(=O)Nc2nc(C(N)C(C)C)cs2)cc(OC)c1OC (stereo not drawn)	none (no result: MITF TRPM1 inh, LMP1 NFkB inh)
COc1ccc(CC2C(=O)NC(C)C(=O)N(C)C3Cc4ccc(cc4)Oc4cc(ccc4O)CC(C(=O)NC(C)C(=O)NC(C)C(=O)N2C)N(C)C3=O)cc1 (stereo not drawn)	Shn3 3UTR inh 95.0, MITF TRPM1 inh 98.4, Peg3 prom inh 97.3, TROY signal inh 84.3, TWEAK-Fn14 inh 101.3, LMP1 NFkB inh 81.6
O=C1c2ccccc2C(=O)N1Nc1ccccc1	none
COc1cccc(-n2nnnc2SCC(=O)NCc2ccc3c(c2)OCO3)c1	TWEAK-Fn14 inh 81.0
CCCOc1ccc(C(=O)C(CN2CCCC2)c2ccccc2)cc1 (stereo not drawn)	Shn3 3UTR inh 95, MITF TRPM1 inh 77, Peg3 prom inh 108
CC(C)C(NS(=O)(=O)c1cccc(C(F)(F)F)c1)C(=O)N1CCc2ccccc2C1 (stereo not drawn)	none
Cc1cc(-c2n[nH]c(=S)n2/N=C/c2ccccc2[N+](=O)[O-])n[nH]1	Peg3 prom inh 51
Cc1c(C2(O)CCCCC2)[nH]c2cc(C(F)(F)F)ccc12	none
Cc1c(O)ccc2c(CC(=O)N[C@@H](Cc3c[nH]c4ccccc34)C(=O)O)cc(=O)oc12	none
COc1cc(/C=N/NC(=O)COc2cc(C)cc(C)c2)ccc1OS(=O)(=O)c1ccc(C)cc1	TWEAK-Fn14 inh 62
Cc1ccc2oc(=O)n(CC(=O)OCCC(C)C)c2c1	none
O=C(CCC1CCN(Cc2ccc(Cl)cc2)CC1)NC1CC1	none
O=C(CSc1nnc(NC(=O)c2ccc3c(c2)OCO3)s1)NCc1ccco1	TWEAK-Fn14 inh 60.8, LMP1 NFkB inh 47.8
CC(Nc1nc(-c2ccc(F)cc2)cs1)c1nc2cc(Cl)c(N3CCCCC3)cc2n1CCCO (stereo not drawn)	none
Cc1ccc(NCC(=O)Nc2cccc(F)c2)cc1S(=O)(=O)N1CCCCCC1	none
COc1ccc(Cc2nc3ccc(C(=O)N4CCN(C)C(C)C4)cc3o2)cc1OC (stereo not drawn)	none
CCOC(=O)N/N=C/c1c(C)c(C(=O)c2ccc(F)cc2)n2ccccc12	none
CCCCNC(=O)C1(C)CCN1C(=O)c1cncc(Br)c1 (stereo not drawn)	none (no result: MITF TRPM1 inh, LMP1 NFkB inh)
COc1ccc2oc(C(=O)OCC(=O)N(C)C3CCCCC3)c(C)c2c1	none
COc1ccc(NC(=O)CCS(=O)(=O)c2ccc3c(c2)CCN3C(C)=O)cc1	LMP1 NFkB inh 58
CCN1CCN(C2=C(NS(=O)(=O)c3ccc(Br)cc3)C(=O)c3ccccc3C2=O)CC1	MITF TRPM1 inh 89.7
COc1ccc(Cc2nnc(SCc3ccc([N+](=O)[O-])cc3)o2)cc1	TWEAK-Fn14 inh 65.0
Cc1csc(CNc2ncnc3ccc(-c4ccc5c(c4)OCO5)cc23)c1	none
CCCCOc1ccc(Br)cc1CSC(=N)N	Shn3 3UTR inh 91.6, Peg3 prom inh 105.0
COc1ccccc1C(=O)Nc1ccccc1N1CCN(C(=O)c2ccc(Cl)cc2)CC1	none
O=C(Nc1cnc2ccccn2c1=O)c1ccc(Cl)cc1Cl	TROY signal inh 73, TWEAK-Fn14 inh 82, LMP1 NFkB inh 44
CCCCn1c(N)c(N(CCOC)C(=O)c2ccc(N3CCCC3)c([N+](=O)[O-])c2)c(=O)[nH]c1=O	none
O=C(Nc1ccc2c(c1)OCCO2)c1ccccc1F	TWEAK-Fn14 inh 53
COC(=O)c1ccccc1OCCOc1ccccc1C(=O)OC	none
COc1ccc(CNc2nc3nc(C)cc(C)n3n2)cc1OC	none
CCN1CCN(c2ncnc3c2cnn3-c2ccc(Cl)cc2)CC1	none
COc1ccc(C(=O)NCCN2CCOCC2)cc1[N+](=O)[O-]	LMP1 NFkB inh 80.3
COC(=O)c1cn[nH]c1NC(=S)Nc1ccc(C)cc1Cl	TROY signal inh 73, TWEAK-Fn14 inh 66
CCOc1ccc2nc(SCC#N)c(C#N)cc2c1	none
COC(=O)COc1ccc(-c2nccc(-c3ccccn3)n2)cc1	TWEAK-Fn14 inh 60.7
COc1cc(OC)c(/C=C2\SC(=O)N(CC(=O)Nc3ccccc3F)C2=O)c(OC)c1	LMP1 NFkB inh 44
Cc1[nH]c2ccccc2c1C1=NNC(=Nc2ccc(F)cc2)SC1	TWEAK-Fn14 inh 55
O=c1cc(-c2ccc(O)c(O)c2)oc2cc(O)cc(O)c12	TWEAK-Fn14 inh 64
